# From ChEMBL document CHEMBL3988442, “University of Dundee, Small-Polar-MMV Screening Library” (2021)
# Target: T1, Aspartate--tRNA(Asp/Asn) ligase (Mycobacterium tuberculosis (strain ATCC 25618 / H37Rv)) (UniProt P9WFW3); also: in the data most compounds retested in dose-response had high values
# T1 sequence (whole entry): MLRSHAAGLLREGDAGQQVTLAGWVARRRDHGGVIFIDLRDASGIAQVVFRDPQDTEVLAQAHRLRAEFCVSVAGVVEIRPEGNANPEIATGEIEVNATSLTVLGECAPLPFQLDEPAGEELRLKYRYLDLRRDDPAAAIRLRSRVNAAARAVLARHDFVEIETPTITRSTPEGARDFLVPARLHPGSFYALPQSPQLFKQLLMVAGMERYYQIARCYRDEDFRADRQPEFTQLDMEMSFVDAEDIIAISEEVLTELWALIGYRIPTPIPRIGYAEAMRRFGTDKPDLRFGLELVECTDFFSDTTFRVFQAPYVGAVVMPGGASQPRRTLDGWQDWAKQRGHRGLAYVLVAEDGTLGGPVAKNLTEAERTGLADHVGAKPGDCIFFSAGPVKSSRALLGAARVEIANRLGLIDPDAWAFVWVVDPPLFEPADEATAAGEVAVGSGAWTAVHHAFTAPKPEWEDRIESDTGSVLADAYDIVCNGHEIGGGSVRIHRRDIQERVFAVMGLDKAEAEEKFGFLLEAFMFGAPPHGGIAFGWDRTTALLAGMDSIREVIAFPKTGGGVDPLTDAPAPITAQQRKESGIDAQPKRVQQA
# Assay: Assay for Asp RNA synthetase-1 from Mycobacterium tuberculosis
# Format: functional
# Set-up: scale not given: direction of the effect not stated beside the values
# Conditions: 30 µM
row,SMILES,Percent Effect
1,CCOc1cc(C(=O)N2CCCC(c3cc(C(N)=O)[nH]n3)C2)ccn1 (stereo not drawn),-1.21%
2,CC(=O)N1CCC2(CC1)CC(Oc1ccccc1)CO2 (stereo not drawn),-1.48%
3,Cc1cncc(C2CCCN(C(=O)c3ccc(C)[nH]c3=O)C2)n1 (stereo not drawn),0.25%
4,Cc1ncsc1-c1nnc(C2CCN(Cc3ccc(F)cc3)CC2)o1,4.24%
5,Cc1ncsc1C(=O)NC1CCN(CC(=O)NCc2ccccc2)CC1,1.54%
6,Cc1ncnc(NCc2cc3n(n2)CCCN(S(C)(=O)=O)C3)c1C,0.518%
7,Cc1cc(C2CCCN(CCc3ccccn3)C2)n[nH]1 (stereo not drawn),-5.34%
8,COc1cc(C(=O)NS(=O)(=O)c2cccc(C#N)c2)ccc1C,-2.04%
9,COc1ccc(CN2CC[C@H](NC(C)=O)[C@@H](O)CC2)c(OC)c1,3.53%
10,Fc1cccc(-c2nc(CN3CCOC(Cn4cncn4)C3)co2)c1 (stereo not drawn),-4%
11,O=C(NCc1nnc2n1CCC2)N(Cc1ccco1)C1CC1,1.06%
12,COc1ccc(-c2nnc(SC(C)C(=O)NC3CC3)[nH]2)c(OC)c1 (stereo not drawn),2.19%
13,c1cc2n(n1)CC(CNCc1ccc(OCC3CC3)nc1)CN2 (stereo not drawn),0.395%
14,CC(C)(CNC(=O)OC(C)(C)C)NC(=O)C1CC(=O)N(C2CC2)C1 (stereo not drawn),3.37%
15,CN(C)c1ccc(C(=O)NCC2(c3ccccc3)CCOCC2)cc1,1.31%
16,O=C(Cc1ccccc1F)N1CCN(C(=O)c2cccc(F)c2)CC1,23.6%
17,CS(=O)(=O)NCCNC(=O)C1(c2cccc(Cl)c2)CC1,-2.17%
18,CC(C)N(C)C(=O)CN1CCCC(c2ccc(C(=O)O)cc2)C1 (stereo not drawn),-0.982%
19,c1cnc2c(C3CCN(Cc4ccsc4)CC3)n[nH]c2n1,-1.29%
20,CNS(=O)(=O)c1ccc(CNC(=O)NCC2CCCO2)cc1 (stereo not drawn),0.75%

row,SMILES,Percent Effect
1,NC(=O)C1CCN(C(=O)NCc2ccccc2Cn2cncn2)CC1,2.04%
2,COCCC(=O)N1CCN(C)c2ncccc2C1,4.52%
3,Cc1ccccc1-c1cc(NC(=O)CC(C)C)n(CCO)n1,-0.569%
4,COc1ccccc1CNC(=O)N1CCCC(NS(C)(=O)=O)C1 (stereo not drawn),1.76%
5,COc1cccc(CN2CCOC(Cn3nc(C)cc3C)C2)c1 (stereo not drawn),1.48%
6,Cn1cc(CN2C[C@@H]3CN(Cc4ccoc4)CCO[C@@H]3C2)cn1,3.69%
7,CC(CNC(=O)c1ccc(Cl)cc1I)N1CCCC1 (stereo not drawn),-0.881%
8,COCCN(CCc1ccccc1)Cc1nc2c(cnn2C)c(=O)[nH]1,1.95%
9,Cc1ccc(NC(=O)NC(C)c2nc[nH]n2)s1 (stereo not drawn),3.94%
10,O=C(COCc1nc(-c2ccncc2)no1)N1CCCC1,15.3%
11,CN(C)C(=O)c1cccc(NC(=O)N(CCO)Cc2ccsc2)c1,-4.93%
12,Cn1cc(-c2cnc(N3CCCC3)nc2)cc1C(=O)O,-9.05%
13,Cn1cc(CN2CC[C@H]3OCC[C@@H](C(=O)N4CCCCO4)[C@@H]3C2)cn1,2.85%
14,Cc1noc([C@@]23CCO[C@@H]2CCN(C(=O)c2sccc2C)C3)n1,-0.466%
15,CCn1nnc2c1C(COC)CN(C(=O)Cc1cccs1)C2 (stereo not drawn),-8.15%
16,Cc1c(C)n(-c2ccccn2)c2nc3c(c(N)c12)CCCC3,-3.86%
17,CN(Cc1ccc(F)cc1)C(=O)Cn1nc(-c2ccc(F)cc2)oc1=O,5.72%
18,O=C(NCc1ccc(-c2ccn[nH]2)cc1)N1CCC(N2CCCC2)C1 (stereo not drawn),-3.65%
19,O=C(NCC1CC1)C1=NOC2(CCN(Cc3ccc4c(c3)OCO4)C2)C1 (stereo not drawn),2.18%

# Target: Shiga toxin 2 (Escherichia coli O157:H7) (UniProt P09385+P09386)
# Assay: E. coli 0.157:H7 Shiga Toxin SOP - stx2 screening assay
# Format: functional
# Set-up: scale not given: direction of the effect not stated beside the values
# Conditions: 30 µM
row,SMILES,Percent Effect
1,CCOc1cc(C(=O)N2CCCC(c3cc(C(N)=O)[nH]n3)C2)ccn1 (stereo not drawn),25.9%
2,CC(=O)N1CCC2(CC1)CC(Oc1ccccc1)CO2 (stereo not drawn),-19.5%
3,Cc1cncc(C2CCCN(C(=O)c3ccc(C)[nH]c3=O)C2)n1 (stereo not drawn),-13%
4,Cc1ncsc1-c1nnc(C2CCN(Cc3ccc(F)cc3)CC2)o1,-43.6%
5,Cc1ncsc1C(=O)NC1CCN(CC(=O)NCc2ccccc2)CC1,34.9%
6,Cc1ncnc(NCc2cc3n(n2)CCCN(S(C)(=O)=O)C3)c1C,12.4%
7,Cc1cc(C2CCCN(CCc3ccccn3)C2)n[nH]1 (stereo not drawn),-1.21%
8,COc1cc(C(=O)NS(=O)(=O)c2cccc(C#N)c2)ccc1C,-1.16%
9,COc1ccc(CN2CC[C@H](NC(C)=O)[C@@H](O)CC2)c(OC)c1,-14.9%
10,Fc1cccc(-c2nc(CN3CCOC(Cn4cncn4)C3)co2)c1 (stereo not drawn),1.8%
11,O=C(NCc1nnc2n1CCC2)N(Cc1ccco1)C1CC1,-5.54%
12,COc1ccc(-c2nnc(SC(C)C(=O)NC3CC3)[nH]2)c(OC)c1 (stereo not drawn),7.63%
13,c1cc2n(n1)CC(CNCc1ccc(OCC3CC3)nc1)CN2 (stereo not drawn),-66.4%
14,CC(C)(CNC(=O)OC(C)(C)C)NC(=O)C1CC(=O)N(C2CC2)C1 (stereo not drawn),-23.3%
15,CN(C)c1ccc(C(=O)NCC2(c3ccccc3)CCOCC2)cc1,-24.7%
16,O=C(Cc1ccccc1F)N1CCN(C(=O)c2cccc(F)c2)CC1,-39.5%
17,CS(=O)(=O)NCCNC(=O)C1(c2cccc(Cl)c2)CC1,-2.54%
18,CC(C)N(C)C(=O)CN1CCCC(c2ccc(C(=O)O)cc2)C1 (stereo not drawn),5.69%
19,c1cnc2c(C3CCN(Cc4ccsc4)CC3)n[nH]c2n1,-14.5%
20,CNS(=O)(=O)c1ccc(CNC(=O)NCC2CCCO2)cc1 (stereo not drawn),25.4%

row,SMILES,Percent Effect
1,NC(=O)C1CCN(C(=O)NCc2ccccc2Cn2cncn2)CC1,1.76%
2,COCCC(=O)N1CCN(C)c2ncccc2C1,-19.6%
3,Cc1ccccc1-c1cc(NC(=O)CC(C)C)n(CCO)n1,-1.82%
4,COc1ccccc1CNC(=O)N1CCCC(NS(C)(=O)=O)C1 (stereo not drawn),23.8%
5,COc1cccc(CN2CCOC(Cn3nc(C)cc3C)C2)c1 (stereo not drawn),-0.88%
6,Cn1cc(CN2C[C@@H]3CN(Cc4ccoc4)CCO[C@@H]3C2)cn1,-1.85%
7,CC(CNC(=O)c1ccc(Cl)cc1I)N1CCCC1 (stereo not drawn),-18.5%
8,COCCN(CCc1ccccc1)Cc1nc2c(cnn2C)c(=O)[nH]1,29.5%
9,Cc1ccc(NC(=O)NC(C)c2nc[nH]n2)s1 (stereo not drawn),17.2%
10,O=C(COCc1nc(-c2ccncc2)no1)N1CCCC1,-21.3%
11,CN(C)C(=O)c1cccc(NC(=O)N(CCO)Cc2ccsc2)c1,-18.5%
12,Cn1cc(-c2cnc(N3CCCC3)nc2)cc1C(=O)O,10.6%
13,Cn1cc(CN2CC[C@H]3OCC[C@@H](C(=O)N4CCCCO4)[C@@H]3C2)cn1,-10.1%
14,Cc1noc([C@@]23CCO[C@@H]2CCN(C(=O)c2sccc2C)C3)n1,-3.55%
15,CCn1nnc2c1C(COC)CN(C(=O)Cc1cccs1)C2 (stereo not drawn),-30.3%
16,Cc1c(C)n(-c2ccccn2)c2nc3c(c(N)c12)CCCC3,-68.1%
17,CN(Cc1ccc(F)cc1)C(=O)Cn1nc(-c2ccc(F)cc2)oc1=O,-25.7%
18,O=C(NCc1ccc(-c2ccn[nH]2)cc1)N1CCC(N2CCCC2)C1 (stereo not drawn),9.65%
19,O=C(NCC1CC1)C1=NOC2(CCN(Cc3ccc4c(c3)OCO4)C2)C1 (stereo not drawn),-49.8%
